In the library only some 4.7% were active in any assay of this set; here they are far more common.
D1 PAM = enhances dopamine response at the human D1 receptor; 360,000 compounds, 0.036% hits; HEK293 TREx D1 cells, calcium flux, dopamine EC20 potentiation; potentiation, % at 10 µM; P21728; in the data active means potentiation above about 30%; further: 0% is about no effect
Target sequence (P21728 whole entry, looked up): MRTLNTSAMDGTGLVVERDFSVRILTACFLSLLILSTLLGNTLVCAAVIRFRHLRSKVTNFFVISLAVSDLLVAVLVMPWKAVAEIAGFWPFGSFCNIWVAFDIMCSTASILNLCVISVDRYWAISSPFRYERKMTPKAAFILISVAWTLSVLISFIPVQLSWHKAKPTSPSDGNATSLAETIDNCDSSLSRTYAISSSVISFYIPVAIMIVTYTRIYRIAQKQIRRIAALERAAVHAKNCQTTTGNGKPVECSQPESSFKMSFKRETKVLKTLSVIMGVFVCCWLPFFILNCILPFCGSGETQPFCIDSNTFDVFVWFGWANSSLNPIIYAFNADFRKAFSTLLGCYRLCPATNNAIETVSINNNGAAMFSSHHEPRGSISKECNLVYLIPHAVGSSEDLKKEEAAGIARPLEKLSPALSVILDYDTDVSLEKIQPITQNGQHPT
TRHR agonist = TRH receptor (human) agonism; P34981; 360,000 compounds, 0.18% hits; TRHR cells, calcium flux fluo-8, FDSS agonist mode; activation, % at 2 µM; further: 0% is about no effect
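TRHR-expressing cells, plated overnight in medium with 10% serum, were loaded with fluo-8 calcium dye at room temperature. After a 10 s baseline, library compound was pin-added and calcium release was recorded kinetically (ex 480/em 530) as agonist response.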
D1 antag = antagonists of human D1 dopamine receptor. P21728. HEK293 TREx D1 cells, calcium flux, dopamine EC80; active compounds read low. activity change, negative = inhibition, % at 10 µM. 360,000 compounds, 3.2% hits; in the data active means activity change below about -30%; further: on the % scale 0 is the no-effect control and ±100 the full control effect
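Using tetracycline-induced force-coupled D1 Hek293 cells and a calcium dye, signals were followed for 180 s after compound, then for 180 s after EC80 dopamine, to detect inhibitors.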
TRHR PAM = TRH receptor (human) allosteric enhancement. enhancement, % at 2 µM. P34981. 360,000 compounds, 0.66% hits. TRHR cells, fluo-8 calcium fluorescence, EC20 TRH enhancement; in the data active means enhancement above about 30%; further: 0% is about no effect
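TRHR-expressing cells loaded with fluo-8 calcium dye were read kinetically (ex 480/em 530) during compound addition, then stimulated with an EC20 of TRH (10 nM final). Enhancement of the Gq-mediated intracellular calcium response was scored.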
D1 agonist = human D1 receptor agonism; P21728; HEK293 T-REx D1 cells, calcium flux, agonist mode; activation, % at 2 µM; 360,000 compounds, 1% hits; further: 0% is about no effect
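Tetracycline-induced HEK293 TREx D1 cells, force-coupled to calcium signalling, were dye-loaded with a no-wash calcium kit. Compound was pin-added after a 10 s baseline. Fluorescence was read kinetically at 1 cycle/s for 180 s, with calcium rises flagged as agonism.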
* = called active by the depositor; ! = repeats disagree. Unless noted, no stated cut-off is given here; in the data, active means activation above about 30%; inactive means the rest.

SMILES	D1 PAM	TRHR agonist	D1 antag	TRHR PAM	D1 agonist
Cc1ccc(N(Cc2cccs2)C(=O)c2ccccc2)cc1	-1.1	0.0	-34.4*	2.0	1.4
Cc1ccccc1CC(=O)N1CCCC(CNC(=O)c2ccc(F)cc2)C1 (centres undefined)	6.0	0.2	9.2	2.2	1.3
CC1=C(c2ccc(C)c(C)c2)S(=O)(=O)N(Cc2ccc(C(=O)NCc3ccccc3F)cc2)C1=O	-2.8	0.9	1.7	-5.3	10.3
COc1ccccc1Nc1nc(NCc2ccco2)c2ccccc2n1	-19.7	-1.3	-92.8*	-3.6	1.5
COc1ccc(/C=N/Nc2nc(N3CCCC3)nc(N3CCCC3)n2)c(OC)c1OC	-6.7	1.0	-42.1*	0.8	-1.4
COc1ccc(NC(=O)c2ccc(COc3ccccc3Br)o2)cc1OC	-8.0	-1.9	-36.6*	15.8	1.1
O=C(Cc1c(F)c(F)c(F)c(F)c1F)Nc1nc(-c2ccccc2)cs1	-11.9	1.8	-1.6	-3.9	35.9*
COc1ccc(OC)c(NC(=O)CSC2=Nc3ccccc3C3=NC(CCC(=O)NCc4ccco4)C(=O)N23)c1 (centres undefined)	-3.5	-0.4	-7.6	3.7	1.3
O=C(COC(=O)C1CCN(S(=O)(=O)c2cccs2)CC1)Nc1ccc(F)c(F)c1F	-5.2	0.4	-35.6*	-4.6	10.0
CCCc1[nH]c(=O)c(C#N)c2c1COC(C)(C)C2	-3.2	0.4	7.5	1.8	2.7
CCCCNC(=O)c1nn(C)c2c1CSc1ccccc1-2	-2.4	0.2	-0.8	-19.8	4.7
O=C1NC(=S)N(C(=O)c2ccc(F)cc2)/C1=C/c1ccccc1	-2.5	20.1	-8.2	9.4	79.8*
COc1ccc(CCNC(=O)c2c(N)no[n+]2[O-])cc1OC	-5.5	0.3	-31.3*	-3.5	0.0
CCOC(=O)Cn1c(=O)oc2ccc(C)cc21	9.1	-0.2	12.8	-4.8	2.7
Oc1ccc(Cl)cc1Cc1cc(Cl)ccc1O	12.9	-1.5	32.9	-1.7	111.0*
CCOc1ccc(-c2cc(C(=O)NCCCOC)c3c(-c4ccc(CC)cc4)[nH]nc3n2)cc1	0.0	0.5	1.1	-0.5	1.0
O=C(CSc1nc2ccccc2nc1Cc1ccccc1)Nc1ccccc1C(F)(F)F	-1.1	1.1	8.3	-4.0	15.1
COC(=O)c1ccccc1NC(=O)Cn1cnc2cc(C)c(C)cc21	-3.8	0.2	-16.3	-0.4	37.8*
O=C(Nc1cc(NC(=O)c2ccccc2Cl)ccc1Cl)c1ccccc1	2.4	-1.3	-3.2	-5.5	-1.3
COc1ccc2ccccc2c1CNC(C)c1ccccc1 (centres undefined)	-14.5	0.1	7.1	-8.9	6.5
Nc1nonc1-c1nc2ccccc2n1CC(=O)Nc1ccccc1C(=O)O	1.0	0.9	8.0	11.3	0.3
CCc1ccc(Nc2ccc(C(=O)O)cc2[N+](=O)[O-])cc1	-0.2	0.5	-3.0	-1.7	0.9
CCOc1ccc(Nc2nc(N)c(C(=O)c3ccccc3Cl)s2)cc1	2.8	-0.1	81.1	8.5	8.9
CCc1ccccc1Nc1ncnc2ccccc12	-8.4	0.1	-60.4*	3.9	7.3
CCC(C)NCC(O)COCc1ccc(Cl)cc1 (centres undefined)	-0.9	-0.9	6.0	4.1	36.2*
SMILES	D1 PAM	TRHR agonist	D1 antag	TRHR PAM	D1 agonist
COc1cccc(NS(=O)(=O)c2c(C(=O)N3CCCCCC3)c(C)n(C)c2C)c1	18.2	-1.1	43.7	32.9*	1.5
N#Cc1nc(NC2CCCC2)c2ncn(-c3cc(F)cc(F)c3)c2n1	-2.2	1.1	5.2	-2.8	-0.1
O=C(NCc1ccccc1)C1CCN(c2ncnc3c2nc2n3CCCCC2)CC1	-2.9	-0.4	-32.6*	3.7	-0.5
C/C(=C\c1ccccc1)C(=O)c1c(C)cc(C)[nH]c1=O	2.9	0.6	21.1	31.7*	-3.2
Cc1ccc(NC(=O)CN2CCCN(Cc3ccccc3Cl)S2(=O)=O)c(C)c1	-1.3	0.3	-11.4	-1.5	6.9
COc1ccc(CNC(=S)Nc2ccc(Br)cc2)cc1	-7.0	2.0	-5.4	-2.1	36.8*
O=c1[nH]c2ccccc2nc1/C=C/c1ccc(O)cc1	-4.8	22.5	0.8	8.8	45.0*
O=C1Nc2ccccc2/C1=C/c1ccc([N+](=O)[O-])cc1	-0.6	0.1	-8.1	-2.3	-0.7
COc1ccc(-n2nc(C(=O)NCc3ccc(F)cc3Cl)c3c4ccccc4n(C)c3c2=O)cc1Cl	5.6	0.6	0.2	1.1	1.1

Source: PubChem (National Center for Advancing Translational Sciences (NCATS))
